Data taken from PubChem BioAssay AID434970 (Sanford-Burnham Center for Chemical Genomics, 2010).
The whole screen tested about 11,000 compounds, of which about 310 (2.8%) were called active. Rule as the data show it: active = activity change below about -85%; inactive = the rest. Many of the other results were omitted from the sample, so actives are more common in it than they were.

These compounds were tested on intestinal alkaline phosphatase [Mus musculus] (assay: activators of mouse IAP, confirmation, biochemical, luminescence, single concentration (AID 434970)). Conditions: purified mouse IAP, CDP-Star luminescence, 30 min, at 10 µM; activation factor: measured here: IAP activation factor, stronger effect = higher value; activity change, negative = activation: stronger effect = lower value.
For Cc1ccc(NC(=O)Nc2cc(S(=O)(=O)N(C)C)ccc2C)cc1, the activation factor was 1.84 and the activity change, negative = activation was -83.7% (inactive). COc1ccccc1C(CC(=O)Nc1ccc(C)c(C)c1)c1ccc(OC(C)C)cc1 (stereo not drawn) was tested, and the activation factor was 2.06 and the activity change, negative = activation was -106% (active). In the case of COc1cccc(OCC(=O)Nc2ccccc2NC(C)=O)c1, the activation factor is reported as 1.08 and the activity change, negative = activation is reported as -8.25% (inactive). For Cc1cc2c(ncn2C)c(NS(=O)(=O)c2cc(Cl)ccc2Cl)c1C, the activation factor was 0.946 and the activity change, negative = activation was 5.45% (inactive). Cc1ccc(N=C2NC(=O)CS2)cc1 was tested, and the activation factor was 0.925 and the activity change, negative = activation was 7.5% (inactive). In the case of O=C(NCC1CC1(Cl)Cl)Nc1ccc(Cl)c(Cl)c1 (stereo not drawn), the activation factor is reported as 2.53 and the activity change, negative = activation is reported as -153% (active). In the case of CCOC(=O)c1[nH]c(C)c(CN(CCc2ccccc2)C(=O)CCC(=O)O)c1C, the activation factor is reported as 0.977 and the activity change, negative = activation is reported as 2.3% (inactive). With Cc1ccc(-c2nnn(CC(=O)NC3CCN(Cc4ccccc4)CC3)n2)cc1 the activation factor was 1.04 and the activity change, negative = activation was -4.25% (inactive). O=C(Nc1ccc(Cl)c(Cl)c1)Nc1cc(C(=O)N2CCOCC2)ccc1N1CCCCC1 was tested, and the activation factor was 2.67 and the activity change, negative = activation was -167% (active). For Cc1ccc(CNC(=S)NC2CCC(C(C)(C)C)CC2)cc1 (stereo not drawn), the activation factor was 2 and the activity change, negative = activation was -99.9% (active). In the case of CCN(CC)S(=O)(=O)c1ccc(Cl)c(C(=O)Oc2cccnc2)c1, the activation factor is reported as 0.919 and the activity change, negative = activation is reported as 8.05% (inactive). With CC(C)OCCCNC(=O)C(=O)NCCCOC(C)C the activation factor was 0.962 and the activity change, negative = activation was 3.8% (inactive). With CC1(C)Cc2noc(N)c2C(C)(C)N1OC(=O)c1cccs1 the activation factor was 1.04 and the activity change, negative = activation was -3.75% (inactive). In the case of CSc1nc(Oc2ccc(=O)n(C)n2)nc(N(C)C)n1, the activation factor is reported as 1.07 and the activity change, negative = activation is reported as -6.65% (inactive). For C#CCOCCOCCOCCNc1nc(N2CCN(C(=O)CCCCCCCCCCNC(=O)Cn3cc(CCCCCN)nn3)CC2)nc(N2CCN(C(=O)CCCCCCCCCCNC(=O)[C@H](CO)n3cc(CCCSC)nn3)CC2)n1, the activation factor was 2.53 and the activity change, negative = activation was -153% (active). For Cc1cccc(C2=NN(c3ccc(Br)cc3)[C@@H](C(=O)N3CCOC3=O)[C@@H]2C)c1, the activation factor was 0.974 and the activity change, negative = activation was 2.65% (inactive). COc1ccc(OC)c(NC(=O)Cn2c(=O)n(CC(=O)NCc3ccco3)c(=O)c3ccccc32)c1 was tested, and the activation factor was 0.997 and the activity change, negative = activation was 0.3% (inactive). With Cc1nn(Cc2ccc(Cl)cc2)c(C)c1NC(=O)c1c(-c2ccccc2)noc1C the activation factor was 1.03 and the activity change, negative = activation was -2.7% (inactive). For COc1ccc(OC)c(S(=O)(=O)N2CCC(C(=O)Nc3cccc(C(F)(F)F)c3)CC2)c1, the activation factor was 1.61 and the activity change, negative = activation was -60.9% (inactive). For CC(C)c1ccc(NC(=O)C(c2ccccc2)N2CC(=O)Nc3ccccc32)cc1 (stereo not drawn), the activation factor was 1.24 and the activity change, negative = activation was -23.8% (inactive). Cc1ccccc1N(CC(=O)N1CCN(c2ccccc2)CC1)S(C)(=O)=O was tested, and the activation factor was 0.932 and the activity change, negative = activation was 6.8% (inactive). For O=C(Nc1ccc(Cl)cc1Cl)NC1CCN(S(=O)(=O)c2ccc(F)cc2)CC1, the activation factor was 2.16 and the activity change, negative = activation was -116% (active). For CCCCNC(=O)C1CCN(C/C(C)=C/c2ccccc2)CC1, the activation factor was 1.02 and the activity change, negative = activation was -1.8% (inactive). Cc1ccc(C)c(CN2CCC(n3nccc3NC(=O)CCCc3ccccc3)CC2)c1 was tested, and the activation factor was 2.31 and the activity change, negative = activation was -131% (active).
